The whole screen tested about 2,300 compounds, of which about 550 (24%) were called active. The rule behind the calls is not given here. The list is a sample of the results. A call without a number means that no potency is given here. Potency and affinity values are given separately.
Test: Vero E6 cell cytotoxicity, dose response, cytotoxicity control for non-replicating M. tuberculosis project, secondary assay (AID 492998)
Conditions: series mostly up to 20 µM

SMILES	outcome
Cc1nc(-c2ccc(C(F)(F)F)cc2)sc1C(=O)NN	inactive
Cc1cc(Cl)ccc1NNC(=O)c1cccs1	inactive
COC(=O)COc1ccc2c(=O)c(-c3ccccc3OC)coc2c1	inactive
Cc1ccnc(NC(=O)c2cc3ccccc3o2)c1	inactive
Cc1n[nH]c(C)c1CCOc1ccc(C(C)C)cc1	inactive
COc1cc(OC)cc(-c2nc3ccccc3c(=O)o2)c1	inactive
CCCOC(=O)c1ccc(NC(=O)C2C3C=CC(O3)C2C(=O)O)cc1 (stereo not drawn)	inactive
CCCCCCNC(=O)c1ccc(Br)o1	inactive
CC(=O)CCC1CC(c2ccc(Cl)cc2)=NO1 (stereo not drawn)	inactive
C=CC[n+]1ccn(-c2nc3ccccc3nc2[N-]S(=O)(=O)c2cccs2)c1	inactive
Cc1cc(C)c2sc(NC(=O)C3=COCCO3)nc2c1	inactive
CCOc1ccc(-c2nnc(NC(=O)CCCOc3cccc(C)c3)o2)cc1	inactive
COC(=O)c1ccc(OCC(=O)c2cccc(OC)c2)cc1	inactive
COc1ccc(C(=O)Nc2nnc(C3=COCCO3)o2)cc1	inactive
N[C@@H](Cc1ccccc1)c1nnc(SC/C=C/c2ccccc2)o1	inactive
CSCCC(=O)N1CCCC(N2CCN(c3cccc(C(F)(F)F)c3)CC2)C1 (stereo not drawn)	inactive
COc1cccc(CN2CCC(N(CCc3ccccc3)Cc3ccccc3)CC2)c1OC	inactive
Cc1cc2ccccc2n1CCNC(=O)C(C)(C)C	inactive
O=C(COc1ccc(Nc2ccccc2)cc1)OCC(=O)N1CCCCC1	inactive
CC(C)c1nnc(NC(=O)c2sc3ccccc3c2Cl)s1	inactive
CCc1nnc(NC(=O)c2cc3ccccc3oc2=O)s1	inactive
CC(C)Cn1c(N)c(C(=O)COC(=O)c2ccc([N+](=O)[O-])o2)c(=O)n(C)c1=O	inactive
O=C(Nc1sc2c(c1C(=O)O)CCCCC2)c1ccccc1F	inactive
O=C(Nc1sc2c(c1C(=O)O)CCCC2)c1ccc(F)cc1	inactive

SMILES	outcome
COC(=O)c1sc(NC(=O)c2ccc([N+](=O)[O-])o2)c(C#N)c1C	inactive
O=C(c1ccc([N+](=O)[O-])o1)N1CCc2ccccc2C1	inactive
COc1ccc(COc2cccc(C=O)c2)cc1	inactive
CCc1ccccc1NC(=O)C1COc2ccccc2O1 (stereo not drawn)	inactive
O=C(OCc1cccc(F)c1)c1ccc2c(=O)n3c(nc2c1)CCC3	inactive
Cc1c(Cl)cccc1NC(=O)C(=O)NNC(=O)c1ccccc1F	inactive
COc1cccc(N2C(=O)NC(=O)/C(=C/c3ccc([N+](=O)[O-])s3)C2=O)c1	inactive
c1ccc2sc(SCc3ccc(-c4nnco4)cc3)nc2c1	inactive
Oc1c(Br)cc(Br)cc1/C=N/c1nccs1	inactive
C/C(=N\NC(=O)c1nn(C)cc1Cl)c1ccncc1	inactive
Cc1cc(N2CCC(C)CC2)nc(-n2nc(C)cc2C)n1	inactive
CCOc1ccc(NC(=O)Cn2sc3nc(C)cc(C)c3c2=O)cc1	inactive
CCOc1ccc(OCC(=O)Nc2ccc(OC)cc2)cc1	inactive
CC(=O)c1ccc(OC(=O)c2ccc(-n3nc(C)cc3C)cc2)cc1	inactive
CC1(C)OC(c2ccccc2)=C/C(=C\C=N\NC(=O)c2ccncc2)O1	inactive
COc1ccc(N2CCN(CC(=O)NC(=O)NC(C)(C)C)CC2)cc1	inactive
CN(C(=O)COC(=O)c1ccc([N+](=O)[O-])cc1Cl)C1CCCCC1	inactive
O=C(N/N=C/c1ccc[nH]1)c1ccc(Cl)cc1	inactive
Cc1ccc(O)c(C(=O)c2cc(C#N)c(=O)n(-c3nccs3)c2)c1	inactive
O=C(CC1CCCC1)OCn1nnc2ccccc2c1=O	inactive
COc1ccc(-n2c3c(cc(C(=O)NNc4ccccc4)c2=O)C(=O)CC(C)(C)C3)cc1	inactive
CCOC(=O)Cc1cc(=O)n2[nH]cc(-c3ccc(Cl)cc3)c2n1	inactive
CCOC(=O)Cc1ccc(NCc2ccc(Cl)cc2)cc1	inactive
CCOC(=O)c1c(C)nc2c3ccccc3ccn12	inactive

SMILES	outcome
CCOC(=O)C1(O)CC(C)=NN1C(=O)c1cccc(Br)c1 (stereo not drawn)	inactive
CCOc1ccc(NC(=O)CCc2ccc(C)o2)cc1	inactive
CC(C)(C)NC(=O)C(=O)NNC(=O)COc1ccc(Br)cc1	inactive
O=C(COC(=O)c1cccc(C(F)(F)F)c1)NCc1ccccc1	inactive
CCOC(=O)COc1ccc2c(c1)c(C(=O)OCC)c(C)n2CC	inactive
CCCCN1CCC(O)(c2ccccc2)C(C(=O)c2ccccc2)C1 (stereo not drawn)	inactive
CCOc1c(OC(C)=O)ccc(/C=C2\N=C(SCC)SC2=O)c1[N+](=O)[O-]	inactive
O=Cc1ccc(OC2OCCOC2Oc2ccc(C=O)cc2)cc1 (stereo not drawn)	inactive
Cc1cc2nc(CSc3ccc(Cl)cc3)cc(=O)n2[nH]1	inactive
CS(=O)(=O)Cc1nc2ccccc2oc1=O	inactive
COc1cccc2cc(-c3nc4ccccc4o3)c(=O)oc12	inactive
O=C(CCN1CCN(C/C=C/c2ccccc2)CC1)Nc1ccc(Cl)cc1	inactive
Cc1ccc(-c2nnc(COC(=O)c3cccs3)o2)cc1	inactive
CCOC(=O)C(=NCCOC)NNc1cc(Cl)ccc1Cl	inactive
O=C(COc1ccccc1)NCCSCc1ccc(Cl)cc1	inactive
OC(COc1ccccc1Cl)CN1CCN(CC(O)COc2ccccc2Cl)CC1 (stereo not drawn)	inactive
Cc1cccc(OCC(O)Cn2c(=N)n(Cc3ccccc3)c3ccccc32)c1 (stereo not drawn)	inactive
OC(COc1ccc2ccccc2c1Br)Cn1ccnc1 (stereo not drawn)	inactive
CC(=O)n1cc(/C=C2/N=C(c3ccccc3)OC2=O)c2ccccc21	inactive
COc1cc(C(=O)ON=C2C=C(C)C(=O)C(C)=C2)cc(OC)c1OC	inactive
CCOCC(=O)Nc1ccc(C)c(Cl)c1	inactive
Cc1cc(NC(=O)COC(=O)COc2ccc(C(=O)c3ccccc3)cc2)no1	inactive
O=C(O)c1ccc(NCc2ccc(Br)cc2)cc1	inactive
CC(=O)Nc1ccc(NC(=O)[C@@H]2CCCC[C@@H]2C(=O)O)cc1	inactive

SMILES	outcome
O=C(COc1ccc2ccccc2c1)N1CCCC1	inactive
Nc1c(Cl)cc(Cl)cc1C(=O)OCC(=O)N1CCCC1	inactive
CCOC(=O)c1ccc(-c2ccc(C(=O)Nc3cccnc3)o2)cc1	inactive
CCOC(=O)C1CCCN(Cc2ccc(OCc3ccccc3)cc2)C1 (stereo not drawn)	inactive
CCC(C)NCCOc1ccc(C(C)(C)c2ccccc2)cc1 (stereo not drawn)	inactive
CN=C1S/C(=C\c2ccc(OCC(=O)OC)c(OC)c2)C(=O)N1C	inactive
CC(C)CSc1nnc2c3ccccc3n(C)c2n1	inactive
CC(C)[C@@H]1CC[C@@H](C)C[C@H]1OC(=O)C[n+]1cc(-c2ccc(Cl)cc2)n2c1CCCCC2	inactive
COc1ccc(NC(=O)c2cc3ccccc3o2)cc1	inactive
CCCn1nnnc1NCc1ccc(C(C)C)cc1	inactive
CCc1nonc1NC(=O)COc1ccc(Cl)c(C)c1	inactive
O=C1/C(=C/c2ccccn2)COc2ccccc21	inactive
Cn1nnc(NC(=O)COc2ccc(C3CCCCC3)cc2)n1	inactive
O=C(NCc1ccc(F)cc1)c1cnccn1	inactive
O=C(Oc1ccccc1)c1ccc(COC(=O)c2cnccn2)cc1	inactive
COc1c[nH]n(C2CCCCC2)c(=O)c1=O	inactive
CCCN(Cc1nnc(-c2ccccc2Cl)o1)C(=O)c1cc([N+](=O)[O-])cc([N+](=O)[O-])c1	inactive
Cc1ccc(NC(=O)COc2ccc3c(c2)CCC3)nc1	inactive
COc1ccc(CNC(=O)c2cc3cccc(O)c3oc2=N)cc1	inactive
CCc1ccc(N2NC(=O)/C(=C/C=C/c3ccco3)C2=O)cc1	inactive
O=C(COc1cccc2ccccc12)Nc1nc2ccccc2[nH]1	inactive
CC1Cc2cc(/C=C3/SC(=S)NC3=O)ccc2O1 (stereo not drawn)	inactive
Cc1cccc2cc(C#N)c(NCCCn3ccnc3)nc12	inactive
c1ccc(-c2nc(NCCCn3ccnc3)c3ccccc3n2)cc1	inactive

SMILES	outcome
O=C(COC(=O)CCc1c[nH]c2ccccc12)Nc1cc([N+](=O)[O-])ccc1Cl	inactive
Cc1nnc(N/N=C/c2cccc(OCc3ccc(Cl)c(Cl)c3)c2)n1N	inactive
CCCCCCC1CC(C)(C(=O)CNc2nncs2)OC1=O (stereo not drawn)	inactive
CCCn1nnc(NC(=O)COc2ccc(CC)cc2)n1	inactive
Cc1nc(C(=O)Nc2ccccc2)sc1C(=O)Nc1ccccc1	inactive
CNC(=O)c1[nH]cnc1C(=O)Nc1ccc(Cl)cc1	inactive
Nc1nnc(Sc2ncccc2[N+](=O)[O-])s1	inactive
CC(C)OC(=O)C(C)Oc1ccc(C(=O)NCCc2ccccc2)cc1 (stereo not drawn)	inactive
CC(=O)c1cc2c(ccc3ccccc32)oc1=O	inactive
Cc1ccc(/C=C2/C(=O)NC(=O)N(CCc3ccc(F)cc3)C2=O)s1	inactive
Cn1cccc1/C=C1/C(=O)NC(=S)N(Cc2ccc(F)cc2)C1=O	inactive
O=C1CC(N2CCSCC2)C(=O)N1CCc1ccccc1 (stereo not drawn)	inactive
CCCCSc1nnc(-c2cc(Br)ccc2N)c(=O)[nH]1	inactive
O=C(NCCc1cccc(Cl)c1)c1cc2ccccc2oc1=O	inactive
Cc1ccc(-c2ccc(/C=N/NC(=O)CN3CCCC3)o2)cc1Cl	inactive
COc1ccccc1OCCNC(=O)c1cc([N+](=O)[O-])cc([N+](=O)[O-])c1	inactive
O=C(N/N=C/c1ccccn1)c1cc([N+](=O)[O-])cc([N+](=O)[O-])c1	inactive
COC(=O)C1=C(C)N(CC2CC2)C(=NCc2cccc(Cl)c2)N[C@H]1c1ccccc1	inactive
O=C(COc1ccc(Br)cc1)N/N=C1/SCC(=O)N1Cc1ccccc1	inactive
CC(=O)c1c(O)cc(=O)n(-c2ccccc2)c1-c1ccc(C)cc1	inactive
CN(C)CCC(=O)N1c2ccccc2Sc2ccc(Cl)cc21	inactive
CCOC(=O)c1ccc(NC(=O)NS(=O)(=O)c2ccc(C)cc2)cc1	inactive
